# Measurements published in PubChem BioAssay (EPA / NIEHS).
# The source made the active and inactive calls. How the source made its calls: active means hit-call score of the fitted dose curve at least 0.9, where 1 is the maximum; inactive means score below 0.9.
# Read-out: Insulin-like growth factor-binding protein 1 (IGFBP1), IGFBP1 (gene 3484)
# Test: LTEA_HepaRG_IGFBP1: Life Technologies and Expression Analysis (LTEA) Assay for Insulin-like growth factor-binding protein 1 (IGFBP1) using HepaRG (AID 2283508)
# Conditions: mRNA level, 48 h; actives raise or lower the signal
# Experimental: LTEA_HepaRG is a cell based, multiplexed-readout assay that uses HepaRG, a human liver cell line, with measurements taken at 48 hours after chemical dosing on a 96-well plate.LTEA_HepaRG_IGFBP1 is one of 102 assay component(s) measured in the LTEA HepaRG cell culture assay. It is a marker of Cell proliferation, survival, death.Data from the assay component LTEA_HepaRG_IGFBP1 was analyzed into 1 endpoint. This assay endpoint, LTEA_HepaRG_IGFBP1, was analyzed with bidirectional fitting relative to DMSO as the negative control and baseline of activity. Using a type of inducible reporter, measures of mRNA induction for gain or loss-of-signal activity can be used to understand regulation of transcription factor activity. To generalize the intended target to other relatable targets, this assay endpoint is annotated to the transporter intended target family, where the subfamily is hormone carrier protein.
# A total of 1060 chemcials from the ToxCast library were tested in eight-point concentration-response experiments. Cell culture and cytotoxicity assays were conducted at Thermo Fisher Scientific's Custom Services facility (Madison, WI). A single lot of human HepaRG cells (Thermo Fisher Scientific, Frederick, MD) was used for the cell culture experiments. 96-well format collagen type I coated plates of human HepaRG cells were prepared using established methods. Briefly, cryopreserved HepaRG cells were thawed, plated at a density of approximately 100,000 cells/well in HepaRG Thaw, Plate, and General Purpose media (HPRG770, Thermo Fisher Scientific), and incubated for 48 hours. 0.5% DMSO was selected as vehicle control to balance the requisite need of DMSO in HepaRG cultures to maintain differentiation (for example, baseline metabolism, proportions of hepatocytes vs. cholangiocytes), while enabling further hepatic receptor pathway activation (for example, PXR and CAR) in response to chemical exposure. 48 hours after plating, the culture medium was replaced with HepaRG Serum-Free Incudtion Media. Cells were exposed to each test chemical in duplicate and maintained in CO2 incubators for another 48 hours. Chemical plates were thawed to room temperature and 200x concentrations of treatment groups were prepared. 8-point conentration-reponse curves were made with the highest exposure at 100 uM, followed by half-log dilutions, all in 0.5% DMSO. Each test plate contained variouse controls, induction positive controls (1mM phenobarbital), cytotoxicity positive controls ([…] aflatoxin B1), vehicle controls (0.5% DMSO), and total lysis controls (0.5% DMSO). Cell morphology images were taken using an Essen IncuCyte FLR automated microscope, with six 96-well plates imaged in about 24 minutes. Images were captured and exported and JPEG files. Spent culture media was transfered to black-well plates for the LDH assay, and remaining media was sorted at -80 C for later use. Cells were treated with RLT buffer and frozen until shipped for gene expression analysis. Total RNA was isolated from the cell suspension in 75 uL of Buffer RLT (Qiagen, Germantown, MD 20874) by Quintiles/Expression Analysis (Durham, NC) using a custom isolation procedure. Total RNA from each plate well was transferred to a preamplification plate. Fluidigm's 96.96 Dynamic ArrayTM (Fluidigm, Amsterdam, the Netherlands) technology was used for gene expression analyses by quantitative reverse transcription polymerase chain reaction (qRT-PCR, performed by Quintiles/Expression Analysis, Durham, NC)89. Standard TaqManTM Assays (Applied Biosystems/ThermoFisher Scientific, Foster City, CA) were used to assess the expression of 93 genes selected based on their selectivity and sensitivity to important hepatic receptors known to be modulated by environmental chemicals; importance in human hepatocyte functionality; and hepatotoxicity. […]
Compound,outcome,AC50
COP(=O)(OC)C(O)C(Cl)(Cl)Cl (stereo not given),inactive,
C=C(C)[C@H]1Cc2c(ccc3c2O[C@@H]2COc4cc(OC)c(OC)cc4[C@@H]2C3=O)O1,,2.9 µM (active)
CCOP(=S)(OCC)Oc1ccc2c(C)c(Cl)c(=O)oc2c1,,21.5 µM (active)
CCNc1nc(Cl)nc(NC(C)(C)C#N)n1,inactive,
COP(=O)(OC)SCn1c(=O)oc2cc(Cl)cnc21,inactive,
CN1COCN(Cc2cnc(Cl)s2)C1=N[N+](=O)[O-],inactive,
CCOP(=O)(SC(C)CC)N1CCSC1=O (stereo not given),inactive,
CN(C)C(=O)Nc1cccc(C(F)(F)F)c1,inactive,
Nc1c(Cl)cc([N+](=O)[O-])cc1Cl,,23.7 µM (active)
COP(=O)(NC(C)=O)SC (stereo not given),inactive,
Cc1ccn2nc(S(=O)(=O)Nc3c(F)cccc3F)nc2n1,inactive,
CCOP(=S)(OCC)OC(Cl)C(Cl)(Cl)Cl (stereo not given),inactive,
CCOC(=O)CC(SP(=O)(OC)OC)C(=O)OCC (stereo not given),inactive,
Cc1cc(C2CC2)nc(Nc2ccccc2)n1,inactive,
CCCOc1nn(C(=O)NS(=O)(=O)c2ccccc2C(=O)OC)c(=O)n1C,inactive,
CNC(=O)ON=C(C)SC,inactive,
CCOP(=S)(Oc1cnc(C(C)(C)C)nc1)OC(C)C (stereo not given),inactive,
CC(C)=CC1C(C(=O)OCN2C(=O)C3=C(CCCC3)C2=O)C1(C)C (stereo not given),inactive,
CSc1nnc(C(C)(C)C)c(=O)n1N,inactive,
CC(COc1ccc(Oc2ccccc2)cc1)Oc1ccccn1 (stereo not given),inactive,

Compound,outcome,AC50
CCOP(=S)(OCC)Oc1ccc([N+](=O)[O-])cc1,inactive,
CCOP(=S)(OCC)Oc1cc(C)nc(C(C)C)n1,,19 µM (active)
CCC(CC)Nc1c([N+](=O)[O-])cc(C)c(C)c1[N+](=O)[O-],inactive,
CC(C)N(C(=O)SCC(Cl)=C(Cl)Cl)C(C)C,inactive,
CCOP(=O)(OCC)Oc1cc(C)nc(C(C)C)n1,inactive,
CC[C@H](C)[C@H]1O[C@]2(C=C[C@@H]1C)C[C@@H]1C[C@@H](C/C=C(\C)[C@@H](O[C@H]3C[C@H](OC)[C@@H](O[C@H]4C[C@H](OC)[C@@H](NC)[C@H](C)O4)[C@H](C)O3)[C@@H](C)/C=C/C=C3\CO[C@@H]4[C@H](O)C(C)=C[C@@H](C(=O)O1)[C@]34O)O2,,14.6 µM (active)
CC(C1CC1)C(O)(Cn1cncn1)c1ccc(Cl)cc1 (stereo not given),inactive,
CC1(C(=O)Nc2ccc(O)c(Cl)c2Cl)CCCCC1,inactive,
CCOP(=S)(OCC)SCCSCC,inactive,
COc1cc(OC)nc(Sc2cccc(Cl)c2C(=O)O)n1,inactive,
Nc1nc(N)nc(NC2CC2)n1,inactive,
CC(C)[C@H](C(=O)O[C@H](C#N)c1cccc(Oc2ccccc2)c1)c1ccc(Cl)cc1,inactive,
COc1cccc(C(=O)NN(C(=O)c2cc(C)cc(C)c2)C(C)(C)C)c1C,inactive,
CNC(=O)Oc1cccc2c1OC(C)(C)O2,inactive,
COc1ccc(C(=CC(=O)N2CCOCC2)c2ccc(Cl)cc2)cc1OC,inactive,
O=C(O)c1cc(Oc2ccc(C(F)(F)F)cc2Cl)ccc1[N+](=O)[O-],inactive,
O=c1ccc(=O)[nH][nH]1,inactive,
CCC(=NOC/C=C/Cl)C1=C(O)CC(C2CCOCC2)CC1=O (stereo not given),inactive,
C#CC(C)(C)NC(=O)c1cc(Cl)cc(Cl)c1,inactive,
CCC(=O)Nc1ccc(Cl)c(Cl)c1,,50 µM (active)
